The results in this text go back to ChEMBL document CHEMBL3988442, “University of Dundee, Small-Polar-MMV Screening Library” (2021).

Hit rate of the full screen: of about 48,000 compounds, about 13,000 (27%) showed an effect of 50% or more. Some of the results follow.

This assay concerns Wolbachia pipientis. As to the kind of experiment: Anti-Wolbachia Cell-Based Screen. In kind it is functional. Set-up: scale not given: in the data most compounds retested in dose-response had high values. Conditions: 5 µM.
Consider `CC1(C)CCC(C(=O)N2CCCO2)c2ccccc21` (centres undefined), for which the “Percent Effect” value is given as 6.18%.

`Cc1nc(C)n(CC(C)C(=O)N2CCC(CN3CCOCC3)CC2)n1` (centres undefined): the “Percent Effect” value was -24.3%.

For `COC(=O)c1sccc1S(=O)(=O)N1CCC(Oc2cnccn2)CC1`, the “Percent Effect” value is on record as 2.794%.

Turning to `Cc1ccc(OC2(C(=O)O)CCN(C(=O)c3ccoc3C)CC2)cn1`, the “Percent Effect” value is on record as -1.307%.

In the case of `CN(C)CC(=O)N1CCC2(CC1)COc1ccccc1S(=O)(=O)N(C)C2`, the “Percent Effect” value is reported as 75.94%.

For the compound `Cc1cnc(CN(C)C2CCN(Cc3nnc(C4CC4)o3)C2)o1` (centres undefined), the “Percent Effect” value was 131.1%.

Take `CNC(=O)Cc1noc(Cc2cccc(Cl)c2)n1`: the “Percent Effect” value is reported as 10.38%.

Consider `CCN1CCCN(c2ncccc2C(=O)N2CCCCC2)CC1`, for which the “Percent Effect” value is listed as -13.17%.

Regarding `CCOc1ccc(NC(=O)N(CCC#N)Cc2ccccn2)cc1F`, the “Percent Effect” value is on record as -26.47%.

`Cc1noc(C)c1CN1C[C@@H](C(=O)O)[C@H](c2ccccn2)C1`: the “Percent Effect” value is -12.63%.

In the case of `O=C(O)CCc1cccc(C2CCCN2Cc2cccc(Cl)c2)n1` (centres undefined), the “Percent Effect” value was 91.67%.

With `Cc1cnn(CC2CCCCN2C(=O)c2ccc(CN(C)C)cc2)c1` (centres undefined), the “Percent Effect” value is listed as 17.54%.

For the compound `Cc1nnc2ccc(N3CCN(Cc4nccn4C)CC3)nn12`, the “Percent Effect” value is -5.258%.

In the case of `COC(=O)c1sc(C(F)(F)F)cc1OC`, the “Percent Effect” value is 102.8%.

On to `Cc1ncc(CNC(=O)c2nn(C)c3c2CS(=O)(=O)CC3)s1`, for which the “Percent Effect” value was 8.614%.

As to `Cc1nn(C)c(N(C)C)c1CNCc1ccc(OCC(N)=O)cc1.Cl`, the “Percent Effect” value is reported as 3.035%.

For the compound `CN(CCN1CCN(c2ccccc2)CC1)C(=O)Nc1ccccn1`, the “Percent Effect” value is listed as -17.55%.

As to `Cc1cc(C(=O)NCc2ccnc(N3CCN(C)CC3)c2)c(C)s1`, the “Percent Effect” value is 0.2044%.

With `CN(Cc1cn2c(n1)CN(Cc1ccsc1)CC2)Cc1ccco1.O=C(O)C(F)(F)F.O=C(O)C(F)(F)F`, the “Percent Effect” value is on record as -7.727%.

Regarding `COCC(=O)N1CCOC2(CCCN(c3cnccn3)C2)C1.O=C(O)C(F)(F)F` (centres undefined), the “Percent Effect” value is -12.12%.

Turning to `COc1ccccc1CN1C(=O)O[C@@H]2CN(CC3CC3)C[C@@H]21`, the “Percent Effect” value was found to be 6.078%.

Turning to `Cc1noc(C(C)C)c1C(=O)NCCN1CCOCC1`, the “Percent Effect” value was 72.1%.

As to `Cc1nccn1-c1cccc(C2CCCN(C3CCCCC3)C2)n1` (centres undefined), the “Percent Effect” value is -27.27%.

Turning to `CNC(=O)c1cccc(Nc2cnn(C)c2)c1`, the “Percent Effect” value was -6.81%.

For `c1cnnc(N2CCCC2CNCc2cccs2)c1` (centres undefined), the “Percent Effect” value is given as 108.7%.

Take `Cc1ccccc1OC1CCN(CC(=O)Nc2cn(C)nc2C)CC1`: the “Percent Effect” value is listed as 143.3%.

Consider `CC(c1nc(C2CC2)no1)N1CCN(Cc2cccc(F)c2F)CC1` (centres undefined), for which the “Percent Effect” value was 13.59%.

With `Cc1occc1C(=O)N1Cc2nccn2CC(CN(C)C)C1.O=C(O)C(F)(F)F` (centres undefined), the “Percent Effect” value came out at 7.658%.

As to `COc1ccc(CN[C@@H]2CO[C@H](CNC(=O)N3CCOCC3)[C@H]2O)cc1`, the “Percent Effect” value was 3.527%.

As for `Cc1cc(N(C)C)nc(C2COCCN2Cc2cscn2)n1` (centres undefined), the “Percent Effect” value is reported as 100.1%.

Regarding `Cc1cc(C)cc(C(=O)N2CCCC3(CCCC(=O)N3C)C2)c1` (centres undefined), the “Percent Effect” value stood at 101%.

On to `COCCn1ccc(NC(=O)Nc2ccccn2)n1`, for which the “Percent Effect” value is 7.746%.

For the compound `CC1CCCN(Cc2ccc(CNC(=O)NCc3ccncc3)cc2)C1` (centres undefined), the “Percent Effect” value is -7.368%.

Regarding `CC(C)N1CCN(C(=O)Nc2cnn(CC(N)=O)c2)CC1`, the “Percent Effect” value stood at 2.959%.

As for `CN1CC(=O)N(c2cccc(F)c2)CC12CCN(Cc1ccco1)C2` (centres undefined), the “Percent Effect” value was found to be -8.082%.

Consider `CCn1c(C2CCCN(Cc3cccc4cnccc34)C2)nn(C)c1=O` (centres undefined), for which the “Percent Effect” value was 3.036%.

With `c1cnc(N2C[C@H]3CCN(c4cccnc4)C[C@H]3C2)nc1`, the “Percent Effect” value amounted to -4.407%.

For the compound `CS(=O)(=O)N1CCc2[nH]cnc2C12CCN(C(=O)c1ccccc1)CC2`, the “Percent Effect” value is on record as -3.54%.

Take `C[C@@H]1CN(CCC(=O)N(C)Cc2ccccc2)C[C@@]1(O)C1CCC1`: the “Percent Effect” value is given as -9.793%.

As to `O=C(c1ccccc1)C1CCN(c2cncc(-n3cccn3)n2)CC1`, the “Percent Effect” value worked out at 6.831%.

Regarding `CN1CC(=O)N(c2cccnc2)CC12CCN(C(=O)c1cccn1C)C2.O=C(O)C(F)(F)F.O=C(O)C(F)(F)F` (centres undefined), the “Percent Effect” value is given as 108.5%.

For `COCC(C)N(C)C(=O)c1nc(S(C)(=O)=O)n2ccccc12` (centres undefined), the “Percent Effect” value was found to be -2.923%.

As for `O=C(O)C(F)(F)F.O=C(c1ccncc1)N1CCOC2(CCCN(c3nncs3)C2)C1` (centres undefined), the “Percent Effect” value amounted to 123%.

Take `Cc1nnc(NC(=O)NC(C)C(=O)NC2CCCC2)s1` (centres undefined): the “Percent Effect” value is reported as -0.7919%.

In the case of `O=C(c1c[nH]c2ncccc12)N1CCC(COc2ccccc2)CC1`, the “Percent Effect” value is reported as -0.9312%.

For the compound `CC(C)c1noc(CCNC(=O)NCC2COc3ccccc3O2)n1` (centres undefined), the “Percent Effect” value was 100.4%.

As to `Cc1nc(-c2ccccc2)cc2nn(CC(N)=O)c(=O)n12`, the “Percent Effect” value was 117.5%.

As for `O=C(CCn1cccn1)NCCOc1ncc(Cl)cc1Cl`, the “Percent Effect” value is 81.6%.

Regarding `c1ccc2sc(CN3CCOC(Cn4cncn4)C3)nc2c1` (centres undefined), the “Percent Effect” value was -2.125%.

As to `CS(=O)(=O)CCN(CC1CCCO1)C1CCCC1` (centres undefined), the “Percent Effect” value is -6.798%.

`CN(C)C(=O)N1CCc2c(CNc3ncccn3)cncc2C1`: the “Percent Effect” value is -13.49%.

For `CC(=O)NCC(=O)N1CCOC(c2cccc(N)n2)C1` (centres undefined), the “Percent Effect” value is 128.4%.

`CCOc1ccc(Cl)c(C(=O)N2CCN(c3cnccn3)CC2)n1`: the “Percent Effect” value turned out to be 0.9998%.

In the case of `O=C(c1ncn2c1CNS(=O)(=O)c1ccccc1-2)N1CCCCC1`, the “Percent Effect” value amounted to -12.5%.

For `Cc1ncsc1C(=O)N1CCC(c2ncncc2-c2ccnc(N)c2)C1` (centres undefined), the “Percent Effect” value stood at 113.1%.

Turning to `Cc1ccc2c(n1)N(CCN(C)C)CCN(C(=O)c1cccs1)C2.O=C(O)C(F)(F)F.O=C(O)C(F)(F)F`, the “Percent Effect” value stood at -13.61%.

Take `Cl.Fc1cccc(F)c1Cn1c(C2CCCNC2)cc2cccnc21` (centres undefined): the “Percent Effect” value was 125.8%.

Consider `CCOC(C)c1noc(CN2CCN(Cc3ccno3)CC2)n1` (centres undefined), for which the “Percent Effect” value is recorded as -9.724%.

`c1coc(CN2CCc3ncnc(C4CCOC4)c3CC2)c1` (centres undefined): the “Percent Effect” value is -7.93%.

For the compound `CC(C(=O)NCC(C)(C)c1ccc2c(c1)OCO2)n1ccnc1` (centres undefined), the “Percent Effect” value was 97.89%.

As for `CCN1C(=O)CC(N(C)Cc2nc3ccccc3c(=O)[nH]2)C1=O` (centres undefined), the “Percent Effect” value is given as -2.279%.

Take `Cc1oc(-c2ccc(Cl)cc2)nc1C(=O)NC1=NCCS1`: the “Percent Effect” value is -49.42%.

With `CC(C)Nc1ncnc2c1CCN(C(=O)NCc1cccnc1)CC2.O=C(O)C(F)(F)F`, the “Percent Effect” value is listed as -1.871%.

For the compound `Cc1nsc(NC(=O)NC2CCCN(C)C2)n1` (centres undefined), the “Percent Effect” value worked out at -12.87%.

`NC(=O)NC(=O)CCN1CCCN(c2nccs2)CC1`: the “Percent Effect” value is given as -3.66%.

With `CN(C)C(=O)C1CN(Cc2ccccc2)CCN(S(C)(=O)=O)C1` (centres undefined), the “Percent Effect” value is recorded as 1.114%.

Consider `OC(CN1CCOCC1)CN1CCc2c(ncn2C2CC2)C1` (centres undefined), for which the “Percent Effect” value is 4.204%.

Turning to `O=C(c1ccc2c(c1)CCC2)N1CCn2ncnc2C1`, the “Percent Effect” value is given as 98.73%.

For the compound `Cc1cccc(NC(=O)N(CCC(F)(F)F)C[C@H](O)CO)c1`, the “Percent Effect” value stood at -5.672%.

`N#Cc1ccccc1C(=O)N1C[C@@H](CN2CCCCC2)[C@@H](CO)C1`: the “Percent Effect” value is given as -9.135%.

Take `CCC(=O)N1CCC2(C=C(C(=O)N(C)C)c3ccccc32)CC1`: the “Percent Effect” value was 99.74%.

Turning to `NCC1CN(Cc2cn(CCC(N)=O)c3ccccc23)CCO1` (centres undefined), the “Percent Effect” value is given as -15.16%.

In the case of `CN1C(=O)CC(c2ccccc2)C12CCN(c1ncc(F)cn1)CC2` (centres undefined), the “Percent Effect” value was 11.07%.

On to `CCC(NCc1ccccn1)c1ccccc1OCC(=O)NC` (centres undefined), for which the “Percent Effect” value was 13.68%.
